# From PubChem BioAssay (NCI)
# Compounds without any hit were thinned out: in the full panel of roughly 79,000, 15% have a hit. A number with no mark means an inactive call. The source made the active and inactive calls. Rule as the data show it: active = growth inhibition above about 70%; inactive = the rest.
# What was measured:
# [1] = NCI Yeast Anticancer Drug Screen. Data for the rad52 strain (AID 147);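 also: 0% = growth of vehicle-treated control cultures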; details: S. cerevisiae rad52 mutant growth inhibition, hits give high values
# Method in brief: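 Measured: yeast growth inhibition. System: strain with a defined DNA damage repair alteration. Reference: vehicle-treated control cultures.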
# [2] = NCI Yeast Anticancer Drug Screen. Data for the wt1 strain (AID 149);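 also: 0% = growth of vehicle-treated wt1 cultures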; details: S. cerevisiae wt1 strain (SPY 50644) growth inhibition, hits give high values
# Method in brief: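 Measured: growth of wt1 yeast under compound versus vehicle treatment, reported as inhibition.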
# [3] = NCI Yeast Anticancer Drug Screen. Data for the mgt1 strain (AID 153); details: S. cerevisiae mgt1 mutant growth inhibition, hits give high values
# Method in brief: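 After exposure of the mgt1 yeast mutant to compound, growth was measured and reported as inhibition compared with vehicle controls.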
# [4] = NCI Yeast Anticancer Drug Screen. Data for the rad50 strain (AID 155);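 also: 0% = growth of vehicle-only cultures of the same strain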; details: S. cerevisiae rad50 strain growth inhibition, hits give high values
# Method in brief: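 Growth of the mutant yeast was measured after compound exposure and referenced to vehicle-treated cultures.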
# [5] = NCI Yeast Anticancer Drug Screen. Data for the mec2-1 strain (AID 157); details: S. cerevisiae mec2-1 strain, hits give high values
# Method in brief: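 Test agents were screened against the mec2-1 yeast strain, with defined DNA repair or cell cycle alteration. Growth was scored as inhibition against vehicle-only controls.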
# [6] = NCI Yeast Anticancer Drug Screen. Data for the rad14 strain (AID 159);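 also: 0% = growth of vehicle-treated control cultures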; details: S. cerevisiae rad14 strain growth inhibition, hits give high values
# Method in brief: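 Here, inhibition of yeast growth was measured after compound exposure, using a strain with a genetic defect in DNA damage repair and vehicle-treated cultures as the reference.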
# [7] = NCI Yeast Anticancer Drug Screen. Data for the sgs1 mgt1 strain (AID 161);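 also: 0% = growth of cultures given vehicle only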; details: S. cerevisiae sgs1 mgt1 strain, hits give high values
# Method in brief: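 Mutant yeast exposed to compound; growth scored against vehicle-only wells.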
# [8] = NCI Yeast Anticancer Drug Screen. Data for the CLN2oe strain (AID 163);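 also: 0% = growth of vehicle-only control cultures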; details: S. cerevisiae CLN2oe strain, hits give high values
# Method in brief: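 Here, growth inhibition in a cell-cycle-altered yeast strain after compound exposure was quantified against vehicle control growth.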
# [9] = NCI Yeast Anticancer Drug Screen. Data for the cln2 rad14 strain (AID 165);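 also: 0% = growth equal to vehicle treated cultures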; details: S. cerevisiae cln2 rad14 strain, hits give high values
# Method in brief: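 Growth of compound-exposed yeast (cln2 rad14 genotype) measured and expressed as inhibition relative to vehicle.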
# [10] = NCI Yeast Anticancer Drug Screen. Data for the bub3 strain (AID 167); details: S. cerevisiae bub3 mutant strain, hits give high values
# Method in brief: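 Whole-cell yeast assay. The mutant strain was incubated with compounds, and growth inhibition was determined by comparison with vehicle-treated cells.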
# [11] = NCI Yeast Anticancer Drug Screen. Data for the mlh1 strain (AID 171);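 also: 0% = growth of vehicle-treated control cultures of the same strain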; details: S. cerevisiae mlh1 strain growth inhibition, hits give high values
# Method in brief: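 Here the genetically defined yeast mutant is grown with each compound, and the extent to which its growth falls below that of vehicle-exposed cells is reported.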
# [12] = NCI Yeast Anticancer Drug Screen. Data for the sgs1 strain (AID 173);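 also: 0% = growth of vehicle-only control cultures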; details: S. cerevisiae sgs1 mutant, hits give high values
# Method in brief: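 Relative growth inhibition, referenced to vehicle, was determined in a yeast strain with a defined alteration affecting DNA damage repair or cell cycle control after compound exposure.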
# [13] = NCI Yeast Anticancer Drug Screen. Data for the mlh1 rad18 strain (AID 175); details: S. cerevisiae mlh1 rad18 strain growth inhibition, hits give high values
# Method in brief: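 In this whole-cell yeast screen, a strain with altered DNA damage repair is challenged with compound, and its growth is measured against matched vehicle-treated controls.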
# [14] = NCI Yeast Anticancer Drug Screen. Data for the rad18 strain (AID 177); details: S. cerevisiae rad18 mutant growth inhibition, hits give high values
# Method in brief: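 Screen uses a yeast strain with a defined lesion in DNA damage repair; compound effect is read as loss of growth compared to untreated vehicle cultures.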
# [15] = at 5.0 µM (retest, dose inferred, filed as 0.5)
# [16] = at 50.0 µM (retest, dose inferred, filed as 5.0)
smiles,measurement,setting,value
Cc1ccc(S/N=C\c2ccccc2O)cc1,growth inhibition,[1]; at 1.2 µM,1%
same,growth inhibition,[1]; at 3.7 µM,-6%
same,growth inhibition,[1]; at 11.0 µM,-3%
same,growth inhibition,[1]; at 33.0 µM,0%
same,growth inhibition,[1]; at 100.0 µM,8%
same,growth inhibition,[2]; at 1.2 µM,-1%
same,growth inhibition,[2]; at 3.7 µM,0%
same,growth inhibition,[2]; at 11.0 µM,0%
same,growth inhibition,[2]; at 33.0 µM,1%
same,growth inhibition,[2]; at 100.0 µM,1%
same,growth inhibition,[3]; at 1.2 µM,2%
same,growth inhibition,[3]; at 3.7 µM,-1%
same,growth inhibition,[3]; at 11.0 µM,1%
same,growth inhibition,[3]; at 33.0 µM,7%
same,growth inhibition,[3]; at 100.0 µM,-1%
same,growth inhibition,[4]; at 1.2 µM,-2%
same,growth inhibition,[4]; at 3.7 µM,-12%
same,growth inhibition,[4]; [15],-130%
same,growth inhibition,[4]; at 11.0 µM,2%
same,growth inhibition,[4]; at 33.0 µM,12%
same,growth inhibition,[4]; [16],79% (active)
same,growth inhibition,[4]; at 50.0 µM,89.6% (active)
same,growth inhibition,[4]; at 100.0 µM,6%
same,growth inhibition,[5]; at 1.2 µM,0%
same,growth inhibition,[5]; at 3.7 µM,3%
same,growth inhibition,[5]; [15],-48%
same,growth inhibition,[5]; at 11.0 µM,-11%
same,growth inhibition,[5]; at 33.0 µM,-1%
same,growth inhibition,[5]; [16],-4%
same,growth inhibition,[5]; at 50.0 µM,73.6% (active)
same,growth inhibition,[5]; at 100.0 µM,7%
same,growth inhibition,[6]; at 1.2 µM,-2%
same,growth inhibition,[6]; at 3.7 µM,-6%
same,growth inhibition,[6]; at 11.0 µM,-4%
same,growth inhibition,[6]; at 33.0 µM,-3%
same,growth inhibition,[6]; at 100.0 µM,1%
same,growth inhibition,[7]; [15],-59%
same,growth inhibition,[7]; [16],53%
same,growth inhibition,[7]; at 50.0 µM,62%
same,growth inhibition,[8]; at 1.2 µM,2%
same,growth inhibition,[8]; at 3.7 µM,1%
same,growth inhibition,[8]; at 11.0 µM,2%
same,growth inhibition,[8]; at 33.0 µM,2%
same,growth inhibition,[8]; at 100.0 µM,4%
same,growth inhibition,[9]; [15],-58%
same,growth inhibition,[9]; [16],-23%
same,growth inhibition,[9]; at 50.0 µM,34.9%
same,growth inhibition,[10]; at 1.2 µM,-4%
same,growth inhibition,[10]; at 3.7 µM,-6%
same,growth inhibition,[10]; [15],-59%
same,growth inhibition,[10]; at 11.0 µM,-2%
same,growth inhibition,[10]; at 33.0 µM,-5%
same,growth inhibition,[10]; [16],47%
same,growth inhibition,[10]; at 50.0 µM,76.5% (active)
same,growth inhibition,[10]; at 100.0 µM,4%
same,growth inhibition,[11]; at 1.2 µM,9%
same,growth inhibition,[11]; at 3.7 µM,2%
same,growth inhibition,[11]; at 11.0 µM,-2%
same,growth inhibition,[11]; at 33.0 µM,0%
same,growth inhibition,[11]; at 100.0 µM,1%
same,growth inhibition,[12]; at 1.2 µM,3%
same,growth inhibition,[12]; at 3.7 µM,7%
same,growth inhibition,[12]; at 11.0 µM,7%
same,growth inhibition,[12]; at 33.0 µM,9%
same,growth inhibition,[12]; at 100.0 µM,6%
same,growth inhibition,[13]; [15],-112%
same,growth inhibition,[13]; [16],31%
same,growth inhibition,[13]; at 50.0 µM,94.3% (active)
same,growth inhibition,[14]; at 1.2 µM,-1%
same,growth inhibition,[14]; at 3.7 µM,0%
same,growth inhibition,[14]; at 11.0 µM,0%
same,growth inhibition,[14]; at 33.0 µM,1%
same,growth inhibition,[14]; at 100.0 µM,9%
